The target in assay [1] is Estrogen receptor beta (Homo sapiens) (UniProt Q92731). In words: qHTS assay to identify small molecule antagonists of the estrogen receptor beta (ER-beta) signaling pathway (AID 1259378; active = well fitted inhibition curve with a large enough effect in the signal ratio in the repeat runs, not every such curve was filed as active; the % refers to the signal ratio; note: potency is the fitted concentration of half-maximal effect). Summed up: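 ER-beta-UAS-bla HEK293T cells in 2% charcoal-stripped FBS medium treated with compound plus 1nM final 17-beta-estradiol for 16 hr at 37C. Beta-lactamase reporter read by FRET substrate fluorescence after 2 hours at room temperature.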
Estrogen receptor beta (Homo sapiens), sequence (Q92731 whole entry, looked up): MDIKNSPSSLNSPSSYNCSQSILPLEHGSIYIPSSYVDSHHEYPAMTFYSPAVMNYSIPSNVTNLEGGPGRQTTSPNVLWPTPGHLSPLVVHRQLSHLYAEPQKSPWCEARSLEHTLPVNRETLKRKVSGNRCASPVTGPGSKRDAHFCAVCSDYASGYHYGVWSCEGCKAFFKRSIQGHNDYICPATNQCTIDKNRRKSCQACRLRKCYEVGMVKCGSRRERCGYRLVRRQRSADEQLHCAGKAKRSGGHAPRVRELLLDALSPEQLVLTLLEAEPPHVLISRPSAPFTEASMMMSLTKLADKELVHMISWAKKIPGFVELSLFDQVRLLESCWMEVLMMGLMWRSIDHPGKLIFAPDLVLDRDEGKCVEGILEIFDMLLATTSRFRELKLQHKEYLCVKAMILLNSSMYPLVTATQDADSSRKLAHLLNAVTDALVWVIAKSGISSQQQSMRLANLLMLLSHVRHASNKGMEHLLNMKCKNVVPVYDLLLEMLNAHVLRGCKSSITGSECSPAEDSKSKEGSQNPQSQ

Assay [2] in a line: qHTS assay to identify small molecule agonists of the androgen receptor (AR) signaling pathway in the presence of an antagonist - cell viability counter screen (AID 1259379). Note: nearly all actives have a fitted effect of over 25% in size. Note: potency is the fitted concentration of half-maximal effect. Summed up: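 A CellTiter-Fluor read-out measured viability of MDA-kb2 reporter cells (MMTV promoter with AR and GR response elements). Treatment: nilutamide 3.0uM final with compounds at 15 concentrations, 16 hr, 37C, 0% CO2.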
(In general: Quantitative high-throughput screening tests each substance at several concentrations.)

A short description of assay [3]: qHTS assay to identify small molecule agonists of the estrogen receptor beta (ER-beta) signaling pathway - cell viability counter screen (AID 1259380). Note: nearly all actives have a fitted effect of over 30% in size. Note: potency is the fitted concentration of half-maximal effect. Summed up: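 Cells used were ER-beta-UAS-bla HEK293T in medium with 2% charcoal-stripped FBS. They were treated for 16 hr at 37C. Viability came from CellTiter-Glo luminescence.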
Assay [4] in a line: qHTS assay to identify small molecule antagonists of the estrogen receptor beta (ER-beta) signaling pathway - cell viability counter screen (AID 1259382). Note: nearly all actives have a fitted effect of over 55% in size. Note: potency is the fitted concentration of half-maximal effect. Summed up: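 Agonist-stimulated (1nM E2) ER-beta-UAS-bla HEK293T cells are incubated with library compounds for 16 hr at 37C. Cell viability is then assessed in the reporter-assay wells by adding CellTiter-Glo and reading luminescence after 30 min.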

Assay [5] is described as follows: qHTS assay to identify small molecule agonists or antagonists of the thyroid stimulating hormone receptor (TSHR) signaling pathway - wild type cell line counter screen (AID 1259384; calls by dose curve). Summed up: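 Wild-type Hek293 cells, 800/well, 18 h at 37C, then compound with Ro20-1724 for 30 min RT. cAMP by HTRF (cAMP-d2/anti-cAMP cryptate), 1 h RT, fluorescence read. 15 concentrations, triplicates.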

For assay [6], the target named is Thyrotropin receptor (Homo sapiens) (UniProt P16473). In words: qHTS assay to identify small molecule antagonists of the thyroid stimulating hormone receptor (TSHR) signaling pathway (AID 1259385; calls by dose curve; note: nearly all actives have a fitted effect of over 20% in size; note: potency is the fitted concentration of half-maximal effect). Summed up: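 TSHR-HEK293 cells (800/well) plated 18 h, then compounds with Ro20-1724 and TSH at 1.5 ng/mL final, 30 min at room temperature. cAMP quantified by HTRF (cAMP-d2/anti-cAMP-cryptate, 1 h); 15 concentrations in triplicate.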
Thyrotropin receptor (Homo sapiens), sequence (P16473 whole entry, looked up): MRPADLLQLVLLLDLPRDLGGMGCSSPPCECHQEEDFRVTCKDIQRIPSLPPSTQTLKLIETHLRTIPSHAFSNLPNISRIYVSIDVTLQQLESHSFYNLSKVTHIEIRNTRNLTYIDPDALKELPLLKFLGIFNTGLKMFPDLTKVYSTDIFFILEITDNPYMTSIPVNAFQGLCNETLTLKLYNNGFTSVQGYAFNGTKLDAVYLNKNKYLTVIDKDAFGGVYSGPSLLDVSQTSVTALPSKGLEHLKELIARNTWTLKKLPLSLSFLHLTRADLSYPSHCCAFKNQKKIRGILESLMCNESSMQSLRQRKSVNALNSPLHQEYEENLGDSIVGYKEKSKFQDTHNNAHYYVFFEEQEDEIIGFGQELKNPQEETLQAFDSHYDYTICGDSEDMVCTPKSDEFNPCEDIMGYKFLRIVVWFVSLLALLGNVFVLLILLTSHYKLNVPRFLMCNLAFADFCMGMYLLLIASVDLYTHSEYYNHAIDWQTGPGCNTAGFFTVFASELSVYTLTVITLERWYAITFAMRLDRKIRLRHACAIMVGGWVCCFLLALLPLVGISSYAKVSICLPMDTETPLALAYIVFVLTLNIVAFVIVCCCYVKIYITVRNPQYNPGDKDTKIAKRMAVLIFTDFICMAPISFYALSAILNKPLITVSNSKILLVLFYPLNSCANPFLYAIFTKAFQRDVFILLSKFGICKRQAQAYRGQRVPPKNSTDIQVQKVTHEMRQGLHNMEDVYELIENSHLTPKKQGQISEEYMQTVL

A short description of assay [7]: qHTS assay to identify small molecule agonists of the estrogen receptor alpha (ER-alpha) signaling pathway in the presence of an antagonist - cell viability counter screen (AID 1259386).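 Note: cells exposed to compounds for 22 h at 37 °C before the viability read; nearly all actives have a fitted effect of over 30% in size.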 Note: potency is the fitted concentration of half-maximal effect. Put shortly: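 ICI-182,780 at 10.0nM final accompanies the compound titration (15 concentrations, 22hr, 37C) on VM7Luc4E2 cells. The CellTiter-Fluor fluorescence readout runs in the same wells as the luciferase assay.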

Assay [8] deals with Estrogen receptor beta (Homo sapiens) (UniProt Q92731). As to the kind of experiment: qHTS assay to identify small molecule agonists of the estrogen receptor beta (ER-beta) signaling pathway (AID 1259377; active = well fitted activation curve with a large enough effect in the signal ratio in the repeat runs, not every such curve was filed as active; the % refers to the signal ratio; note: potency is the fitted concentration of half-maximal effect). Put shortly:
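Screening used GripTite ER-beta-UAS-bla cells held in 2% charcoal-stripped FBS medium. After overnight (16 hr) compound incubation at 37C, beta-lactamase activity was detected with a FRET substrate by fluorescence.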

Assay [9] has as its target Estrogen receptor (Homo sapiens) (UniProt P03372). As to the kind of experiment: qHTS assay to identify small molecule agonists of the estrogen receptor alpha (ER-alpha) signaling pathway in the presence of an antagonist (AID 1259383; calls by dose curve; note: nearly all actives have a fitted effect of over 15% in size; note: potency is the fitted concentration of half-maximal effect; for activation: top concentration of the series differs between compounds). Summed up:
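Using VM7Luc4E2 cells seeded 24hr before treatment, antagonist ICI-182,780 (10.0nM final) was added, followed by compounds at 15 concentrations. Plates incubated 22hr; ONE-Glo luminescence quantified reporter activity.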

The target of assay [10] is Androgen receptor (Homo sapiens) (UniProt P10275). In words: qHTS assay to identify small molecule agonists of the androgen receptor (AR) signaling pathway in the presence of an antagonist (AID 1259381; calls by dose curve; note: nearly all actives have a fitted effect of over 15% in size). Put shortly:
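Using human MDA-kb2 cells with an MMTV promoter–luciferase construct (AR and GR response elements), agonist activity is scored under 3.0uM nilutamide (final) co-treatment; 16hr incubation, 37C, luminescence readout via ONE-Glo.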

Each structure is given as a SMILES string. Values without a mark were called inactive. Results filed as inconclusive are left out. Calls of active or inactive are those of the source. Unless noted, calls come from the whole dose curve; as a rule, active = well fitted curve in the direction sought with a large enough effect in the repeat runs; inconclusive = weak or mixed curves; inactive = no such curve, though single readings can be large; an effect the other way counts as inactive or inconclusive.

Androgen receptor (Homo sapiens), sequence (P10275 whole entry, looked up): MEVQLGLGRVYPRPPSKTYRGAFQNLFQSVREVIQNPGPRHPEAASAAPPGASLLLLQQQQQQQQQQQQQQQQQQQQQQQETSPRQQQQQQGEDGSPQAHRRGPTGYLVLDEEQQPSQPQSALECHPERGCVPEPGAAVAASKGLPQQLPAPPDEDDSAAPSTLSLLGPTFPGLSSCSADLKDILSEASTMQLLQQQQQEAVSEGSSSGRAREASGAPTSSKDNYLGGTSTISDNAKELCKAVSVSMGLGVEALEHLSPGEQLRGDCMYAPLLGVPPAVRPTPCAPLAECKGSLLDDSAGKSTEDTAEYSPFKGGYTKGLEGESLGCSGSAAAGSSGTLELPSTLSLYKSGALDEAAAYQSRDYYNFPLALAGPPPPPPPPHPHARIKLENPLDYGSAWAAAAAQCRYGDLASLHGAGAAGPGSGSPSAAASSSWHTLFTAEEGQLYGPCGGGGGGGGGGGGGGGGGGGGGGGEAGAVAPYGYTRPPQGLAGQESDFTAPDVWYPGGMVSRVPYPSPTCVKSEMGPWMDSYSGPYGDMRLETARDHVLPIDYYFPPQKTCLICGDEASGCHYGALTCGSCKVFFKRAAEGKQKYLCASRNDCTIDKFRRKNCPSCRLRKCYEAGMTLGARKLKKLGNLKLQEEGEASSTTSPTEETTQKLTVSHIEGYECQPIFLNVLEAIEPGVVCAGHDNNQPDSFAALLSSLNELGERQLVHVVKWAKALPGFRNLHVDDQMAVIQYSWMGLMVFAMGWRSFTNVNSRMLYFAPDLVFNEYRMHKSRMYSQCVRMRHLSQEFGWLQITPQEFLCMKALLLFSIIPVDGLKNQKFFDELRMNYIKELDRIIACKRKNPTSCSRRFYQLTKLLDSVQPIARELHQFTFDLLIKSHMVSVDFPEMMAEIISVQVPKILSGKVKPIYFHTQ
Estrogen receptor (Homo sapiens), sequence (P03372 whole entry, looked up): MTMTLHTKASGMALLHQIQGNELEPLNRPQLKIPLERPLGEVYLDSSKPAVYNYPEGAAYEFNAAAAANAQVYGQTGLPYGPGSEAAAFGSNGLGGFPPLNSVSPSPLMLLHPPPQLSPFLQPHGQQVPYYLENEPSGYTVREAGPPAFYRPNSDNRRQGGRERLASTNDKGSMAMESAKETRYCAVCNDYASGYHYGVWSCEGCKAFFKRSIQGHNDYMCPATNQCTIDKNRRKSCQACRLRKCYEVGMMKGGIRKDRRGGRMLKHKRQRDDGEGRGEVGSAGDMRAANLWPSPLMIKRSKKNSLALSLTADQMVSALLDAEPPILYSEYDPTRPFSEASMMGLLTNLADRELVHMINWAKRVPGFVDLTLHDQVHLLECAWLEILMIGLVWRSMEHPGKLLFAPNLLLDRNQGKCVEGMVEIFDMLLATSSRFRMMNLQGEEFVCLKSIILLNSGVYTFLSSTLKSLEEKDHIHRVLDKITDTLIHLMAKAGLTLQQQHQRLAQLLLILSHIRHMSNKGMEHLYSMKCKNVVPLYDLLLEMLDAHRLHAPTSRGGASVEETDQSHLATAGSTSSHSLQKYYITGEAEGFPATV

Turning to `O=C(O)/C=C/c1cnc[nH]1`, the Potency result in assay [1], in [2], in [3], in [4], in assay [5] and in assay [6] was “inactive” each time. Also, the Potency entry in assay [7] is “inactive”.

As for `O=C=NC1CCC(CC2CCC(N=C=O)CC2)CC1` (stereo not given), the Potency entry in assay [8], in assay [5] and in assay [6] was “inactive” throughout. Also, the Potency in assay [2] was 30.6 µM (active); in assay [3], 68.6 µM (active).

As for `Nc1ccc(C(=O)N2CC3CC(CN(Cc4ccccc4)C3)C2)cc1`, the Potency entry in [8], in assay [2], in [4], in assay [9], in assay [5] and in assay [7] was “inactive” each time.

For `CC(=O)O[C@@H]1C(=O)O[C@@H]2[C@H]1OC(=O)[C@@H]2OC(C)=O`, the Potency result in assay [1], in [2], in assay [3], in assay [4], in assay [9] and in assay [5] was “inactive” throughout. Further, the Potency entry in assay [6] and in assay [7] was “inactive” in each case.

For `Cc1cccc(C(C)(C)C)c1O`, the Potency entry in assay [1], in assay [2], in [3], in assay [4], in assay [9] and in [7] was “inactive” each time.

Regarding `Cc1ccc(C)o1`, the Potency entry in assay [1], in assay [2], in assay [3], in assay [4], in assay [5] and in assay [6] was “inactive” throughout.

As to `CCOc1cc(OCC)c(C(=O)CCC(=O)O)cc1OCC`, the Potency result in assay [1], in assay [2], in assay [3], in [4], in [9] and in assay [7] was “inactive” each time.

On to `CCN(CC)C(C)CN1c2ccccc2Sc2ccccc21` (stereo not given), for which the Potency entry in [1], in assay [2], in assay [3], in assay [4], in [9] and in assay [5] was “inactive” each time. Further, the Potency entry in assay [6] and in assay [7] was “inactive” each time.

As for `Oc1ccc(Sc2ccc(O)cc2)cc1`, the Potency in assay [8] was 6.42 µM (active); in assay [9], 14.4 µM (active). The Potency entry in [2], in [4], in assay [5] and in assay [7] was “inactive” each time.

Regarding `CC(C(=O)O)c1ccc(-c2ccccc2)c(F)c1` (stereo not given), the Potency entry in assay [1], in assay [2], in [3], in assay [4], in assay [9] and in assay [7] was “inactive” throughout.

Consider `C1CCC2OC2C1` (stereo not given), for which the Potency result in assay [1], in assay [2], in assay [3], in assay [10], in assay [4] and in assay [9] was “inactive” in each case. The Potency entry in assay [5] and in assay [7] was “inactive” each time.

As for `CC/C(=C\C(=N/O)C(N)=O)C(C)[N+](=O)[O-]` (stereo not given), the Potency entry in assay [1], in assay [2], in assay [3], in [4], in assay [9] and in [5] was “inactive” each time. Moreover, the Potency result in assay [6] and in assay [7] was “inactive” throughout.

As for `COCCCCCCCCOCCC[Si](C)(O[Si](C)(C)C)O[Si](C)(C)C`, the Potency result in [8], in [4], in assay [9], in [5] and in [6] was “inactive” in each case. Moreover, the Potency in assay [2] was 17.2 µM (active); in [7], 24.3 µM (active).

Regarding `CN1CCC(=C2c3ccccc3CCc3sccc32)CC1`, the Potency entry in assay [8], in assay [9], in [5], in assay [6] and in [7] was “inactive” throughout. For the same compound, the results for the Potency in assay [3] and in assay [4] were 26.6 µM (active) and 21.1 µM (active), respectively.

As for `Oc1ccc(O)c2c(O)cccc12`, the Potency entry in [8], in assay [3], in [4], in assay [9], in assay [5] and in assay [6] was “inactive” in each case. The Potency entry in assay [7] is “inactive”.

For the compound `CN(C)CCCNCCCN`, the Potency entry in assay [8], in assay [2], in assay [4], in assay [9], in [5] and in assay [6] was “inactive” throughout. Also, the Potency entry in assay [7] is “inactive”.

Turning to `Cc1ncsc1CCO`, the Potency entry in assay [1], in assay [2], in assay [3], in assay [4], in assay [9] and in assay [5] was “inactive” in each case. The Potency result in assay [6] and in assay [7] was “inactive” throughout.

In the case of `CCCCCOC(=O)COc1cc(N2C(=O)C3=C(CCCC3)C2=O)c(F)cc1Cl`, the Potency entry in assay [8], in assay [2], in assay [4], in [9], in assay [5] and in [6] was “inactive” in each case. In assay [7], the Potency result is “inactive”.

`CC(C)(C)c1cc(O)c(C(C)(C)C)cc1O`: the values for the Potency in assay [1] and in assay [2] were 30.6 µM (active) and 54.5 µM (active), respectively. The Potency result in assay [10], in assay [4], in assay [9] and in [5] was “inactive” throughout.

For `COc1ccc(OC)c(OC)c1`, the Potency entry in assay [1], in assay [2], in [3], in [4], in assay [9] and in assay [5] was “inactive” throughout. For the same compound, the Potency entry in assay [6] and in assay [7] was “inactive” in each case.

In the case of `CC(C)(C)c1cc(CO)cc(C(C)(C)C)c1O`, the Potency entry in assay [8], in assay [2], in assay [4], in assay [9], in assay [5] and in [6] was “inactive” in each case. Further, the Potency entry in assay [7] is “inactive”.

In the case of `COc1ccccc1OC(=O)Oc1ccccc1OC`, the Potency result in assay [1], in assay [2], in [10], in assay [5], in assay [6] and in [7] was “inactive” in each case. Also, in [3], the Potency was 23.7 µM (active).

As for `Nc1nc(N)c2nc(CNc3ccc(C(=O)N[C@@H](CCC(=O)O)C(=O)O)cc3)cnc2n1`, the Potency entry in assay [1], in assay [2], in [3], in [4], in [9] and in assay [5] was “inactive” throughout. In addition, the Potency entry in assay [6] and in assay [7] was “inactive” each time.

As for `CC(=O)N(CC(=O)N(C)C)c1ccccc1`, the Potency result in [1], in assay [2], in assay [3], in assay [4], in assay [9] and in assay [5] was “inactive” throughout. The Potency result in assay [6] and in assay [7] was “inactive” throughout.

Turning to `Cc1ccc(C(C)c2ccc(C)c(C)c2)cc1C`, the Potency entry in [1], in assay [2], in assay [3], in [4], in assay [9] and in [5] was “inactive” each time. The Potency entry in assay [7] was “inactive”.

For the compound `Cn1c(N)nc2nc[nH]c2c1=O`, the Potency entry in [8], in assay [3], in assay [4] and in assay [7] was “inactive” in each case.

Turning to `Cn1c(NCCN(CCO)CCCc2ccc([N+](=O)[O-])cc2)cc(=O)n(C)c1=O`, the Potency entry in assay [1], in assay [2], in assay [3], in [4], in assay [5] and in assay [6] was “inactive” in each case. Moreover, the Potency result in assay [7] was “inactive”.

Turning to `CCCCCCCC/C=C\CCCCCCCC(N)=O`, the Potency entry in assay [8], in [2], in [10], in assay [4], in [5] and in assay [7] was “inactive” each time.

As to `CC(=O)N(O)CCCCCNC(=O)CCC(=O)N(O)CCCCCNC(=O)CCC(=O)N(O)CCCCCN`, the Potency entry in assay [1], in [2], in [3], in assay [10], in assay [4] and in [9] was “inactive” each time. Moreover, the Potency result in assay [5], in [6] and in assay [7] was “inactive” in each case.

Take `CCCCCCCCCC(=O)OCC`: the Potency result in [1], in [2], in [3], in [4], in assay [9] and in assay [5] was “inactive” throughout. The Potency entry in assay [7] was “inactive”.

With `Cn1c(=O)c2c(ncn2CC(O)CO)n(C)c1=O` (stereo not given), the Potency result in [8], in assay [2], in [4], in assay [9], in assay [5] and in assay [6] was “inactive” each time. The Potency result in assay [7] is “inactive”.

Regarding `CCOC(=O)[C@H](CCc1ccccc1)N[C@H]1CCc2ccccc2N(CC(=O)O)C1=O`, the Potency entry in [8], in assay [2], in assay [5] and in assay [7] was “inactive” each time. Besides, the Potency in assay [3] was 11.9 µM (active); in assay [6], 29.8 µM (active).

These data come from PubChem BioAssay (Tox21).
